Potency, caspase-3 activation and outcome data for 30 compounds are collected here from PubChem BioAssay (NCATS).

Test [1] is described as follows: Cellular Toxicity (caspase-3) HepG2 (AID 654).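 Further: cells exposed to compound for 16 hours before reading.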 The method, boiled down: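 HepG2 cells (1500/well) in complete medium were treated with compounds for 16 hr at 37 °C. Caspase-3/7 activity was then read as luminescence from peptide-aminoluciferin cleavage. AC50 came from Hill fits, normalized to DMSO and 100 uM tamoxifen.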
A short description of test [2]: Cellular Toxicity (caspase-3) Jurkat (AID 655).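 Further: cells exposed to compound for 16 h at 37 °C before reading.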 Particulars: Jurkat caspase-3 activation, luminescence; caspase-3 activation: at 92.2 µM (top of the series), DMSO = 0%, tamoxifen = 100%. The method, boiled down: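 Jurkat cells (5000/well) in complete medium exposed 16 h at 37 C; caspase-3/7 activity read by Caspase-Glo luminescence after 20 min at room temperature. Normalized to DMSO and 100 uM tamoxifen; AC50 from Hill fits.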

Test [3] is described as follows: Cellular Toxicity (caspase-3) HUV-EC-C (AID 656). The method, boiled down: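 HUV-EC-C cells (1000/well) in complete medium, compound-treated 16 h at 37 °C; caspase-3/7 activity read by Caspase-Glo 3/7 luminescence. Normalized to DMSO (basal) and 100 uM tamoxifen (100%); AC50 from Hill-equation concentration-response fits.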
Test [4] is described as follows: Cellular Toxicity (caspase-3) SHSY5Y (AID 657). The method, boiled down: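 SH-SY5Y human neuroblastoma cells, 1500/well, exposed to compound for 16 hours at 37 °C in complete medium. Caspase-3/7 activity read by Caspase-Glo luminescence after 1 hr at room temperature, normalized to DMSO and 10 uM staurosporine; AC50 from Hill fit.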
The nature of test [5]: Cellular Toxicity (caspase-3) BJ (AID 658). The method, boiled down: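 Luminescent aminoluciferin-substrate cleavage reports caspase 3/7 activity in normal human BJ fibroblasts after 16 hr compound exposure at 37 °C. Normalized to DMSO (basal) and 10 uM staurosporine (100%); AC50 from Hill fit of concentration-response.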
Test [6] in a line: Cellular Toxicity (caspase-3) Mesangial (AID 660).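 Further: cells exposed to compound for 16 h before the caspase read.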 The method, boiled down:
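Human renal glomerular mesangial cells (1000/well) were treated with compounds for 16 h at 37 °C in complete medium, then caspase 3/7 activity was read by Caspase-Glo luminescence. Data were normalized to DMSO and 100 uM tamoxifen; AC50 from Hill fits.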

The nature of test [7]: Cellular Toxicity (caspase-3) SK-N-SH (AID 661). The method, boiled down: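 SK-N-SH human neuroblastoma cells (1500/well) were treated with compounds for 16 hr at 37 °C in complete medium; caspase 3/7 activity was read by Caspase-Glo luminescence. AC50 came from Hill fits of data normalized to DMSO and 10 uM staurosporine.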
A short description of test [8]: Cellular Toxicity (caspase-3) H-4-II-E (AID 663).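 Further: cells exposed to compound for 16 hr before readout.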 Particulars: H-4-II-E rat hepatoma, scaled: DMSO 0%, 100 µM tamoxifen 100%; at 92.2 µM (top of the series). The method, boiled down:
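Luminescence from caspase-cleaved aminoluciferin substrate, read 20 min after reagent addition, reports caspase 3/7 activation in rat H-4-II-E cells after 16 hr compound exposure. Normalized to DMSO (basal) and 100 uM tamoxifen (100%); AC50 from Hill fits.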

Test [9] can be described thus: Cellular Toxicity (caspase-3) Hek293 (AID 664).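 Further: cells exposed to compound for 16 h at 37 °C before readout.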 The method, boiled down: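 HEK293 cells were exposed to compounds in complete medium for 16 hr at 37 °C, then caspase-3/7 activity was read by Caspase-Glo 3/7 luminescence after 20 min at room temperature. Data normalized to DMSO and 100 uM tamoxifen; AC50 from Hill fits.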
A short description of test [10]: Cellular Toxicity (caspase-3) N2a (AID 665).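 Further: compound exposure lasted 16 h at 37 °C before readout.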 The method, boiled down:
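Mouse N2a neuroblastoma cells (1500/well) were treated with compounds for 16 h at 37 °C, then caspase-3/7 activity was read by Caspase-Glo luminescence after 1 h at room temperature. Data were normalized to DMSO and 10 uM staurosporine; AC50 from Hill fits.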

A short description of test [11]: Cellular Toxicity (caspase-3) NIH 3T3 (AID 666). The method, boiled down: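 Mouse NIH 3T3 fibroblasts (1000 cells/well) were treated with compound for 16 hr at 37°C in complete medium; caspase-3/7 activity was read by Caspase-Glo luminescence. Normalized to DMSO and 100 uM tamoxifen; AC50 from Hill fits.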
Test [12] in a line: Cellular Toxicity (caspase-3) Renal Proximal Tubule (AID 667).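 Further: cells exposed to compound for 16 hours at 37 °C before detection.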 The method, boiled down: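 Freshly isolated primary rat kidney proximal tubule cells, 1000/well, treated 16 hr at 37 °C, then Caspase-Glo 3/7 luminescence after 1 hr. Normalized to DMSO and 10 uM staurosporine; AC50 from Hill fit.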
Test [13] addresses Cytochrome P450 3A4 (Homo sapiens) (UniProt P08684). The test is described as follows: qHTS Assay for Inhibitors and Substrates of Cytochrome P450 3A4 (AID 884). Further: nearly all actives have a fitted effect of over 50% in size. Further: potency means the concentration at half of the fitted maximal effect. The method, boiled down:
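20 nM human CYP3A4 with 25 uM Luciferin-PPXE (at KM) in 200 mM KPO4, preincubated 10 min with compound; NADPH regeneration started a 60 min RT reaction. Luciferin detected by luminescence, normalized to 57 uM ketoconazole as full inhibition.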

Test [14] in a line: Confirmation and Secondary Assay for Modulators of Hemoglobin Beta Chain Splicing at IVS2 654 locus (AID 910).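 Further: per-well total GFP intensity by laser scanning cytometry after 2-day treatment.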 The method, boiled down: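 HeLa cells stably carrying EGFP interrupted by mutant beta-globin IVS2-654 intron (CMV-driven) were treated with compound for 2 days at 37C; corrected splicing was scored as total peak GFP intensity per well (488 nm excitation, 500-520 nm emission).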

In test [15] the target is Cytochrome P450 2C19 (Homo sapiens) (UniProt P33261). The test is described as follows: qHTS Assay for Inhibitors and Substrates of Cytochrome P450 2C19 (AID 899). Further: nearly all actives have a fitted effect of over 60% in size. Further: potency means the concentration at half of the fitted maximal effect. The method, boiled down: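 Human CYP2C19 (5nM) with Luciferin-H EGE at 10uM (its KM) in 50mM KPO4 was preincubated with compound for 10 min at 37C. NADPH regeneration started a 60 min 37C reaction. Luciferin was read by luminescence, normalized to 57uM ketoconazole.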
Chain of Cytochrome P450 2C19 (Homo sapiens) (P33261 whole entry, looked up): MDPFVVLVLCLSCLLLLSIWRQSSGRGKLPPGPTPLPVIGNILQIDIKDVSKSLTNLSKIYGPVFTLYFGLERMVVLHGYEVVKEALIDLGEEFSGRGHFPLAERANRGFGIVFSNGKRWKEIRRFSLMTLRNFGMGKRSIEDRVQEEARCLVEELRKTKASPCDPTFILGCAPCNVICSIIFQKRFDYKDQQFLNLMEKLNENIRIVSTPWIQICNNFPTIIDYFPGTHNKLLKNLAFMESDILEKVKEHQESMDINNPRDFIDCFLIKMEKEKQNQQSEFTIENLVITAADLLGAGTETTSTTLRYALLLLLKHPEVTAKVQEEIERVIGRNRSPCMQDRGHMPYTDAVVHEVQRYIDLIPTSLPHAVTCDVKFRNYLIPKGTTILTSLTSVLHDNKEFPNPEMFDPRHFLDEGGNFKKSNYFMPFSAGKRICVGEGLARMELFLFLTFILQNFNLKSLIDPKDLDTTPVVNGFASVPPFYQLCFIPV
On the technique in general: In qHTS, concentration-response curves come from the screen itself.

Test [16] has as its target Cytochrome P450 2C9 (Homo sapiens) (UniProt P11712). The test is described as follows: qHTS Assay for Inhibitors and Substrates of Cytochrome P450 2C9 (AID 883). Further: nearly all actives have a fitted effect of over 60% in size. Further: potency means the concentration at half of the fitted maximal effect. The method, boiled down: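 Human CYP2C9 (10nM) hydroxylated Luciferin-H (100uM, at its KM) to luciferin in 25mM KPO4. Compound was preincubated 10 min at 37C, then NADPH regeneration started a 60 min reaction at 37C. Luminescence was read after detection reagent, normalized to 57uM sulphaphenazole.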

The target of test [17] is Cytochrome P450 2D6 (Homo sapiens) (UniProt P10635). In words: qHTS Assay for Inhibitors and Substrates of Cytochrome P450 2D6 (AID 891). Further: potency means the concentration at half of the fitted maximal effect; nearly all actives have a fitted effect of over 60% in size. The method, boiled down:
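Human CYP2D6 (5 nM) with 30 uM Luciferin-ME EGE (at Km) in 100 mM KPO4, compound preincubated 10 min, then NADPH regeneration system for 60 min at room temperature. Luciferin read by luminescence; normalized to 1.43 uM quinidine.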

Test [18] has as its target Cytochrome P450 3A4 (Homo sapiens) (UniProt P08684). In words: qHTS Assay for Activators of Cytochrome P450 3A4 (AID 885). Further: nearly all actives have a fitted effect of over 65% in size. The method, boiled down:
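Steps: enzyme/substrate mix dispensed; compound added, 10 min RT; NADPH regeneration solution added, 60 min RT; luciferin detection buffer stops reaction; 20 min later luminescence measured.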

Test [19] has as its target Guanine nucleotide-binding protein G(i) subunit alpha-1 (Homo sapiens) (UniProt P63096). In words: qHTS Assay for Inhibitors of RGS12 GoLoco Motif Activity (Green Fluorophore) (AID 879).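 Further: negative values mean loss of peptide binding seen as reduced polarization.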 The method, boiled down: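 Fluorescence polarization assay: 50 nM Gαi1 with 10 nM FITC-labeled RGS12 GoLoco peptide in 10 mM Tris pH 7.5, 150 mM NaCl, 0.1 mM GDP, 0.05% NP40, 10 min at room temperature with compound.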

Test [20] is described as follows: qHTS Assay for Identification of Small Molecule Antagonists for NFkB Signaling Pathway (AID 895; active means well fitted inhibition curve with a large enough effect in the signal ratio, with a control signal flat, not every such curve was filed as active; the % refers to the signal ratio; further: potency means the concentration at half of the fitted maximal effect). The method, boiled down:
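NFkB-bla ME-180 cervical carcinoma cells with beta-lactamase reporter under NFkB response element; compounds added, then TNF alpha at 10 pM final (EC50), 5 h at 37 C. LiveBLAzer substrate 2 h, room temperature; emission 460/530 nm at 405 nm excitation.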

A number with no mark means an inactive call. Results filed as inconclusive are left out. Entries that show only a call come without a potency. More than one record can exist for a structure, and the calls need not agree. Calls of active or inactive are those of the source. Unless noted, the call rests on the fitted dose curve; in most records, active means well fitted curve in the direction sought with a large enough effect; inconclusive means small, poorly fitted or top-dose-only effect, or another doubt; inactive means no such curve, though single readings can be large; an effect the other way counts as inactive or inconclusive.

Chain of Cytochrome P450 3A4 (Homo sapiens) (P08684 whole entry, looked up): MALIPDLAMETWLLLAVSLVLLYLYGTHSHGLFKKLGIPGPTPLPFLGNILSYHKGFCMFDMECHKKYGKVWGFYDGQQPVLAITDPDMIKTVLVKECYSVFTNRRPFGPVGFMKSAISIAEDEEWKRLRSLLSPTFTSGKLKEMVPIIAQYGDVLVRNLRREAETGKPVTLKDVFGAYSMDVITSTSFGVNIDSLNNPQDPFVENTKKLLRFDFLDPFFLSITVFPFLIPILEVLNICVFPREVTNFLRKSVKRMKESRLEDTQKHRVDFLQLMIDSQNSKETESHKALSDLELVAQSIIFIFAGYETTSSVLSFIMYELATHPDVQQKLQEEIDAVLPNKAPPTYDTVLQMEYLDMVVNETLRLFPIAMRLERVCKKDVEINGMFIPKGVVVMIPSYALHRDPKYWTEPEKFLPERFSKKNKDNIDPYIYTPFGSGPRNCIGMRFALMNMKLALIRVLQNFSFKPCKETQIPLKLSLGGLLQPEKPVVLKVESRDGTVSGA
Chain of Cytochrome P450 2C9 (Homo sapiens) (P11712 whole entry, looked up): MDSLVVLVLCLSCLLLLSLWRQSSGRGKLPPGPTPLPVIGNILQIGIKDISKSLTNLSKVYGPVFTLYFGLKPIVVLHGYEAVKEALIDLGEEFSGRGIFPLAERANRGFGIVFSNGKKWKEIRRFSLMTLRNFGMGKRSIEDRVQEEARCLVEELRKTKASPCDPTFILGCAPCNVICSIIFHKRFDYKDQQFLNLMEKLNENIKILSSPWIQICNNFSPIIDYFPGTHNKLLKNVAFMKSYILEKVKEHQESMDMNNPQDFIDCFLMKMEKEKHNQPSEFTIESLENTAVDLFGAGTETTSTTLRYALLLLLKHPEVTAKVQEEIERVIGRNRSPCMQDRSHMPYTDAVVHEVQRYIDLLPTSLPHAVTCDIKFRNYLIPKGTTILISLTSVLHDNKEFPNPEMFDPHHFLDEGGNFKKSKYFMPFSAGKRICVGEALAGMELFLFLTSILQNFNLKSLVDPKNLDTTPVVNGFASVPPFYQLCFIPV
Chain of Cytochrome P450 2D6 (Homo sapiens) (P10635 whole entry, looked up): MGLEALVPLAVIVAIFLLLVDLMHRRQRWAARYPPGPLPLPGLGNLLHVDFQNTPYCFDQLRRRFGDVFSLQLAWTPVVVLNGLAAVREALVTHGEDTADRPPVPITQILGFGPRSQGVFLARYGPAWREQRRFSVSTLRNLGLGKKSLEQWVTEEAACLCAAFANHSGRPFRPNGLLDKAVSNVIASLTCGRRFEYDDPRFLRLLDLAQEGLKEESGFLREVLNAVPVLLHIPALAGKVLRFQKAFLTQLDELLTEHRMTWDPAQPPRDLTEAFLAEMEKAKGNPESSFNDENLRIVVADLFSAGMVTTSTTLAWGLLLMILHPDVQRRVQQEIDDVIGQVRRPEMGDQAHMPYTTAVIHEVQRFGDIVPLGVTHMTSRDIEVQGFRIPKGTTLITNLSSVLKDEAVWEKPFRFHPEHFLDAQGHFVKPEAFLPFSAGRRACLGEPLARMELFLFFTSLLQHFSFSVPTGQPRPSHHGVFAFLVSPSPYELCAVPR
Chain of Guanine nucleotide-binding protein G(i) subunit alpha-1 (Homo sapiens) (P63096 whole entry, looked up): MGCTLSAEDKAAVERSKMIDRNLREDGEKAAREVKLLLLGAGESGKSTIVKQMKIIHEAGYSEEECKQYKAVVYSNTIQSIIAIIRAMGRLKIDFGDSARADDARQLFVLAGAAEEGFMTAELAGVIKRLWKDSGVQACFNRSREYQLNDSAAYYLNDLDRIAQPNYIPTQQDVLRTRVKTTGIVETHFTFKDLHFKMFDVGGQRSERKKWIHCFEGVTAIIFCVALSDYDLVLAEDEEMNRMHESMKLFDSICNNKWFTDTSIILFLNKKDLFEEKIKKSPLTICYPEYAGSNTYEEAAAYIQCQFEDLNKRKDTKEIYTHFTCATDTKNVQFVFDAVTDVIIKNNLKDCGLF

For the compound `NCC(O)c1ccc(O)cc1` (centres undefined), the Potency result in [1], in test [4] and in test [13] was “inactive” in each case. Besides, the caspase-3 activation in test [2] was -0.0147%; in [8], -0.161%. Moreover, the outcome in [3], in test [5], in test [6], in test [7], in test [9] and in test [10] was inactive. For the same compound, the call in [11], in test [12] and in [14] was inactive.

Regarding `O=[N+]([O-])c1cc([As](=O)(O)O)ccc1O`, the Potency entry in [13] and in test [15] was “inactive” throughout. The outcome in test [14] was inactive.

In the case of `O=C(O)c1ccc2[nH]cc(CCCCN3CC=C(c4ccccc4)CC3)c2c1`, the Potency entry in [13] was “inactive”.

As to `CC[N+]1(C)CCCC(OC(=O)C(O)(c2ccccc2)c2ccccc2)C1` (centres undefined), the Potency result in [13] is “inactive”. The call in test [14] was inactive.

Consider `COc1cc2c(c(OC)c1OC)-c1ccc(OC)c(=O)cc1[C@@H](NC(C)=O)CC2`, for which the Potency is 3.16 µM (active) in test [16] and 0.794 µM (active) in test [17].

Consider `COc1ccc(Cc2nccc3cc(OC)c(OC)cc23)cc1OC`, for which the Potency was 12.6 µM (active) in test [16], 12.6 µM (active) in test [17] and 5.01 µM (active) in test [15]. The compound was classed as inactive in [18] and in test [14].

Take `C=C(C)[C@H]1Cc2c(ccc3c2O[C@@H]2COc4cc(OC)c(OC)cc4[C@@H]2C3=O)O1`: in test [15], the Potency is 1 µM (active).

In the case of `Cc1ccc(-c2nc3ccc(C)cn3c2CC(=O)N(C)C)cc1`, the compound was called inactive in test [14].

In the case of `COc1ccc(C(CN(C)C)C2(O)CCCCC2)cc1` (centres undefined), the Potency entry in test [13] is “inactive”. Besides, the outcome in test [14] was inactive.

In the case of `CC(C)=CC1C(C(=O)OCc2cccc(Oc3ccccc3)c2)C1(C)C` (centres undefined), the Potency result in test [13] is “inactive”. For the same compound, the outcome in test [14] was inactive.

Regarding `Cc1c(OCC(F)(F)F)ccnc1CS(=O)c1nc2ccccc2[nH]1` (centres undefined), the Potency in [17] is 31.6 µM (active).

As for `CC(C)(C)NCC(O)c1cc(Cl)c(N)c(Cl)c1` (centres undefined), the compound was classed as inactive in [18] and in test [14].

Consider `Cc1ncc(CNC(=O)N(CCCl)N=O)c(N)n1`, for which the call in [19] and in test [14] was inactive.

Turning to `CCC(COC(=O)c1cc(OC)c(OC)c(OC)c1)(c1ccccc1)N(C)C` (centres undefined), the compound was classed as inactive in test [14].

As for `CC(C)CC(N(C)C)C1(c2ccc(Cl)cc2)CCC1` (centres undefined), the compound was classed as inactive in [18] and in [14].

As for `CCC1C(=O)OCC1Cc1cncn1C` (centres undefined), the result in test [18] was inactive.

As to `CN1C[C@H](CNC(=O)OCc2ccccc2)C[C@@H]2c3cccc4c3c(cn4C)C[C@H]21`, in test [20], the Potency result is “inactive”.

For the compound `Cc1nc2n(c(=O)c1CCN1CCC(c3noc4cc(F)ccc34)CC1)CCCC2`, the Potency in test [17] is 3.16 µM (active).

Regarding `CC(C)C(=O)Nc1ccc([N+](=O)[O-])c(C(F)(F)F)c1`, in [15], the Potency result was “inactive”.

Turning to `O=c1[nH]c2ccccc2n1CCCN1CCC(n2c(=O)[nH]c3cc(Cl)ccc32)CC1`, the compound was classed as inactive in test [19] and in [14].

`CCCN(CCC)CCc1cccc2c1CC(=O)N2`: the Potency entry in test [16] and in test [15] was “inactive” throughout. Moreover, the Potency in [17] was 3.16 µM (active).

Take `NCCc1cc(O)c(O)cc1O`: in [13], the Potency entry was “inactive”. The compound was called inactive in test [14].

Take `CCC1(C2=NCCN2)Cc2ccccc2O1` (centres undefined): the Potency entry in test [13] is “inactive”. In test [14], the outcome was inactive.

As for `CCOC(=O)c1ncn2c1CN(C)C(=O)c1cc(F)ccc1-2`, the Potency in test [15] was 1.58 µM (active).

`CC(=O)Nc1cc([As](=O)(O)O)ccc1O`: the Potency entry in test [13] was “inactive”. Further, in [14], the call was inactive.

As for `CN(C)CCC=C1c2ccccc2CCc2ccccc21`, the Potency in test [17] is 7.94 µM (active).

For the compound `CC(CCc1ccccc1)NC(C)C(O)c1ccc(O)cc1` (centres undefined), in [13], the Potency result is “inactive”. In test [14], the compound was classed as inactive.

In the case of `O=c1c(O)c(-c2ccc(O)c(O)c2)oc2cc(O)cc(O)c12`, the Potency in test [20] is 5.62 µM (active).

Consider `Cc1cc(SCc2sc(-c3ccc(C(F)(F)F)c(F)c3)nc2C)ccc1OCC(=O)O`, for which the Potency in test [13] was 7.94 µM (active). Also, the compound was called inactive in [18].

With `CC(C)=CCOc1c2occc2cc2ccc(=O)oc12`, the outcome in [14] was inactive.
